# Laboratory results from PubChem BioAssay (NCATS).
# Records with an inconclusive call do not appear. Entries that show only a call come without a potency. Activity calls are given as the source filed them. Unless noted, calls come from the whole dose curve; as a rule, active = well fitted curve in the direction sought with a large enough effect; inconclusive = small, poorly fitted or top-dose-only effect, or another doubt; inactive = no such curve, though single readings can be large; an effect the other way counts as inactive or inconclusive.
# Legend:
# [1] = NCATS anti-infectives library activity on HEK293 viability as a counter-qHTS vs the C. elegans viability qHTS (AID 1745854);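 note: HEK293 cells exposed to compounds for 24 hr before the viability read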
# In short: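 Compounds were acoustically plated (several concentrations, 1:5, final up to 41.7 uM), then 1500 HEK293 cells added per well and incubated 24 hr at 37C, 5% CO2. CellTiter-Glo was added and luminescence read after 10 min.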
# [2] = target: Metallo-beta-lactamase type 2 (Klebsiella pneumoniae) (UniProt C7C422); assay: qHTS to identify inhibitors of the New Delhi Metallo-beta-lactamase (NDM): assay validation screen against the NCATS LOPAC Collection (AID 1794843);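 note: nitrocefin turnover by NDM-1 measured as 485 nm absorbance at plateau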
# Sequence of Metallo-beta-lactamase type 2 (Klebsiella pneumoniae) (C7C422 whole entry, looked up): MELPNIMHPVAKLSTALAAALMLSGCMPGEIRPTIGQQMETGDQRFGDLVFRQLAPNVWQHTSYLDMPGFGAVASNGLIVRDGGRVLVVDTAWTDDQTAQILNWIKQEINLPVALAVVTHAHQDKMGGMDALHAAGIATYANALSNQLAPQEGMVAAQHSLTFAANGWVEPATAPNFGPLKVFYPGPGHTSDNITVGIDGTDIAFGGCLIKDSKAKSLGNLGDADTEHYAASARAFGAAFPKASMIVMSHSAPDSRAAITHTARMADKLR
# In short: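 NDM-1 at 2 nM final in 50 mM HEPES pH 7.0 with 1 uM ZnSO4 and 0.01% Tween20 was preincubated with library compounds in DMSO. Nitrocefin (50 uM stock) was then added, and absorbance at 485 nm was read at the kinetic plateau.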
# [3] = target: Phospholipid hydroperoxide glutathione peroxidase GPX4 (Homo sapiens) (UniProt P36969); assay: Primary qHTS Assay for Inhibitors of Recombinant Selenoprotein Glutathione Peroxidase 4 (GPX4) (AID 1845192); note: nearly all actives have a fitted effect of over 65% in size; note: potency is the fitted concentration of half-maximal effect
# Sequence of Phospholipid hydroperoxide glutathione peroxidase GPX4 (Homo sapiens) (P36969 whole entry, looked up): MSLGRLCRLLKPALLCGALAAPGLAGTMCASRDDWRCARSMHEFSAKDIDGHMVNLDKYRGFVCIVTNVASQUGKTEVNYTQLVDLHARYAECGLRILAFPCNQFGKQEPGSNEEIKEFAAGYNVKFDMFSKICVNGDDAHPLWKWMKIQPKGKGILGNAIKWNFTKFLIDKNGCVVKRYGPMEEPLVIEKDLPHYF
# In short: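 GR-coupled assay: recombinant GPX4 preincubated 30 min with compound at room temperature; final 200 nM GPX4, 1 mM GSH, 0.5 mM cumene hydroperoxide, 0.5 mM NADPH, 100 nM GR, 0.01% BSA, pH 7.5 Tris. NADPH fluorescence (340/450 nm) read at 0 and 15 min.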
# [4] = target: Luciferin 4-monooxygenase (Photinus pyralis) (UniProt P08659); assay: Primary firefly luciferase (FLuc) qHTS assay for identification of artifact compounds. (AID 1845220); note: nearly all actives have a fitted effect of over 60% in size
# In short: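 D-luciferin and ATP (10 uM each, final) in Tris acetate buffer pH 7.6 were incubated with compounds for 15 min at room temperature. The reaction was started with 10 nM Photinus pyralis luciferase and luminescence read after 5 min. Percent inhibition was fitted to a 4-parameter Hill equation.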
# [5] = Primary fluorescence-based thiol-reactive (MSTI) qHTS assay for identification of artifact compounds. (AID 1845221);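 note: thiol-reactive compounds lower the probe fluorescence signal; nearly all actives have a fitted effect of over 65% in size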
# In short: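 Thiol-reactive compounds detected by quenching of 4 uM MSTI fluorescence (525/598 nm) after 1 h room-temperature dark incubation in PBS pH 7.4, 2% DMSO. qHTS titration; percent inhibition Hill-fitted against Acetyl-MSTI/MSTI controls.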
# [6] = tested on: Nanoluciferase (engineered Oplophorus gracilirostris luciferase); assay: Primary Nanoluciferase (NLuc) qHTS assay for identification of artifact compounds. (AID 1845222)
# In short: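 Diluted conditioned medium from NLuc-expressing S16 cells treated with compounds for 15 min at room temperature, then Nano-Glo substrate added; luminescence read after 5 min. Percent inhibition versus no-enzyme and DMSO controls fitted to 4-parameter Hill equation.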
# [7] = HepG2 viability counterscreen (readout 2: ATP content) against the NCATS DSHEA and TCM libraries (AID 1794840)
# In short: (§1)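 Same wells read twice: first fluorescence from cleaved GF-AFC substrate (25 uM final, 30 min, 37C) for live-cell protease, then CellTiter-Glo luminescence after 30 min at room temperature for ATP. HepG2 cells were exposed ~24 h to substances.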
# [8] = HepG2 viability counterscreen (readout 1: protease activity) against the NCATS DSHEA and TCM libraries (AID 1794841);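 note: cells exposed to compounds for about 24 h before the protease read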
# In short: as §1
# [9] = Viability counterscreen for antagonist of constitutive androstane receptor (CAR) against the NCATS DSHEA and TCM libraries (AID 1794837);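 note: compound exposure lasted 24 h before viability reading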
# In short: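 Cells: HepG2 line carrying CYP2B6 reporter and hCAR, seeded and attached 5 h. Then pin-transferred test substances plus agonist CITCO at 48 uM final; 24 h incubation; fluorogenic viability reagent, 1 h.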
# [10] = Viability counterscreen for agonist of constitutive androstane receptor (CAR) against the NCATS DSHEA and TCM libraries (AID 1794838);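 note: HepG2 cells with CYP2B6 reporter and hCAR plus 0.75 µM PK11195 antagonist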
# In short: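 Cell health was measured as CellTiter-Fluor signal in HepG2-CYP2B6-hCAR cells treated for 24 h with substances alongside the hCAR antagonist PK11195 (0.75 uM final).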
# [11] = target: Glutathione peroxidase 1 (Homo sapiens) (UniProt P07203); assay: Primary qHTS Assay for Inhibitors of Recombinant Selenoprotein Glutathione Peroxidase 1 (GPX1) (AID 1845191); note: nearly all actives have a fitted effect of over 65% in size
# Sequence of Glutathione peroxidase 1 (Homo sapiens) (P07203 whole entry, looked up): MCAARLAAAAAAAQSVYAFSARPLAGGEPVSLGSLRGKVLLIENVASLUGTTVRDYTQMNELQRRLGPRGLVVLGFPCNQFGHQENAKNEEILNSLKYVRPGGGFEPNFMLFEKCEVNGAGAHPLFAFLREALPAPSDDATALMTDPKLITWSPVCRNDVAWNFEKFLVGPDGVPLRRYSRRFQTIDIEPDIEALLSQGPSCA
# In short: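 GR-coupled assay: compounds preincubated 30 min at room temperature with GPX1, then reaction started with CHP; final 10 nM GPX1, 1 mM GSH, 0.5 mM CHP, 0.5 mM NADPH, 100 nM GR, 0.01% BSA, pH 7.5 Tris buffer. NADPH fluorescence (340/450 nm) read at 0 and 15 min.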
# [12] = target: Catechol O-methyltransferase (Homo sapiens) (UniProt P21964); assay: Confirmatory Screen for Target Class Profiling of Small Molecule Inhibitors of Methyltransferases (AID 1745852; calls by dose curve; note: potency is the fitted concentration of half-maximal effect); details: MTase-Glo luminescence, SAH detection, recombinant enzyme; measured here: COMT max response; stronger effect = lower value
# Sequence of Catechol O-methyltransferase (Homo sapiens) (P21964 whole entry, looked up): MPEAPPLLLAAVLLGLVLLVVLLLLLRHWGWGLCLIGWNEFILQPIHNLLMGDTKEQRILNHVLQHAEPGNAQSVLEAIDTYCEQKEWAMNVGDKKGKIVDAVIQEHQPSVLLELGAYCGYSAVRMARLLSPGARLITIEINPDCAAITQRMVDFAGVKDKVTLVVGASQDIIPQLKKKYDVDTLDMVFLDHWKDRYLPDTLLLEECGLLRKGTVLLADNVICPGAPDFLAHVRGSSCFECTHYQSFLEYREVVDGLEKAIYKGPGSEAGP
# [13] = target: Guanidinoacetate N-methyltransferase (Homo sapiens) (UniProt Q14353); assay: as above; details: MTase-Glo luminescence, SAH detection, recombinant enzyme; activity change, negative = inhibition: at 57.3 µM (top of the series) unless noted
# [14] = target: Nicotinamide N-methyltransferase (Homo sapiens) (UniProt P40261); assay: as above; details: MTase-Glo luminescence, SAH detection, recombinant enzyme; measured here: NNMT max response; stronger effect = lower value
# Sequence of Nicotinamide N-methyltransferase (Homo sapiens) (P40261 whole entry, looked up): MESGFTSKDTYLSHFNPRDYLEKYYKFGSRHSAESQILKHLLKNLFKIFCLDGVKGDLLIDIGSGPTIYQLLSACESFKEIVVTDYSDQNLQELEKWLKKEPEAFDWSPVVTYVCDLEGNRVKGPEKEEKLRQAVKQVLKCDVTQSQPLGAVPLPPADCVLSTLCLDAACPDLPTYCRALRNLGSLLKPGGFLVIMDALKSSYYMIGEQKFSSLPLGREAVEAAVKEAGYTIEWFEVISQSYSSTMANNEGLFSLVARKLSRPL
# [15] = target: Phenylethanolamine N-methyltransferase (Homo sapiens) (UniProt P11086); assay: as above; details: MTase-Glo luminescence, SAH detection, recombinant enzyme; measured here: PNMT max response; stronger effect = lower value
# Sequence of Phenylethanolamine N-methyltransferase (Homo sapiens) (P11086 whole entry, looked up): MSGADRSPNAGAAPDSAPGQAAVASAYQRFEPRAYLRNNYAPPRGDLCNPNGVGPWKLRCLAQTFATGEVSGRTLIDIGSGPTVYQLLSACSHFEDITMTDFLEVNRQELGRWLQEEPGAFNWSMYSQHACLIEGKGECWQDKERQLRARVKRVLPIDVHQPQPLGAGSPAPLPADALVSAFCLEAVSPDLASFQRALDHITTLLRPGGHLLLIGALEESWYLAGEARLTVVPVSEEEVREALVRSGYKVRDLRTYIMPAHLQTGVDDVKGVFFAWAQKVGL
# [16] = NCATS anti-infectives library activity on the primary C. elegans qHTS viability assay (AID 1745855; calls by dose curve; note: potency is the fitted concentration of half-maximal effect)
# In short: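 Viability read-out is GFP fluorescence of PE254-GFP-FLuc C. elegans, measured by laser cytometry (488 nm) at day 0, 3 and 7. Ten L1 worms per well were incubated 7 days at 21 °C with compounds and bacterial capsules in S medium.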
# [17] = target: Nuclear receptor subfamily 1 group I member 3 (Homo sapiens) (UniProt Q14994); assay: Primary qHTS for agonist of constitutive androstane receptor (CAR) against the NCATS DSHEA and TCM libraries (AID 1794839); note: potency is the fitted concentration of half-maximal effect
# Sequence of Nuclear receptor subfamily 1 group I member 3 (Homo sapiens) (Q14994 whole entry, looked up): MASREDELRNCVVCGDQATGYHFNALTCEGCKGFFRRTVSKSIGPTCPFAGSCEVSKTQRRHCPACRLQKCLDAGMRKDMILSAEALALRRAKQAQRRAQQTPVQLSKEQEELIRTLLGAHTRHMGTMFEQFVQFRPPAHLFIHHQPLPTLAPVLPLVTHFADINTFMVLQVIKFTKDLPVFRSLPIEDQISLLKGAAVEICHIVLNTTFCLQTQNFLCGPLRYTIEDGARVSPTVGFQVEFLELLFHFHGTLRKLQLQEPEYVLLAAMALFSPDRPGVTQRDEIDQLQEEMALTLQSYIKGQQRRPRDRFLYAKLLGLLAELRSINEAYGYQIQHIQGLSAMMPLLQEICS
# In short: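 qHTS, agonist mode: HepG2-CYP2B6-hCAR, 2,500 cells/well, 5 h attach; cpds + PK11195 0.75 µM final; 24 h, 37 °C, 5% CO2. Readouts: CellTiter-Fluor (405/540 nm), then ONE-Glo luminescence.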
# [18] = target: Rap guanine nucleotide exchange factor 3 (Homo sapiens) (UniProt O95398); assay: Confirmatory qHTS for agonist of cAMP-regulated guanine nucleotide exchange factor 3 (EPAC1) (AID 1645881);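 note: EPAC1 catalysed release of BODIPY-GDP from Rap1B seen as fluorescence loss; nearly all actives have a fitted effect of over 75% in size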
# Sequence of Rap guanine nucleotide exchange factor 3 (Homo sapiens) (O95398 whole entry, looked up): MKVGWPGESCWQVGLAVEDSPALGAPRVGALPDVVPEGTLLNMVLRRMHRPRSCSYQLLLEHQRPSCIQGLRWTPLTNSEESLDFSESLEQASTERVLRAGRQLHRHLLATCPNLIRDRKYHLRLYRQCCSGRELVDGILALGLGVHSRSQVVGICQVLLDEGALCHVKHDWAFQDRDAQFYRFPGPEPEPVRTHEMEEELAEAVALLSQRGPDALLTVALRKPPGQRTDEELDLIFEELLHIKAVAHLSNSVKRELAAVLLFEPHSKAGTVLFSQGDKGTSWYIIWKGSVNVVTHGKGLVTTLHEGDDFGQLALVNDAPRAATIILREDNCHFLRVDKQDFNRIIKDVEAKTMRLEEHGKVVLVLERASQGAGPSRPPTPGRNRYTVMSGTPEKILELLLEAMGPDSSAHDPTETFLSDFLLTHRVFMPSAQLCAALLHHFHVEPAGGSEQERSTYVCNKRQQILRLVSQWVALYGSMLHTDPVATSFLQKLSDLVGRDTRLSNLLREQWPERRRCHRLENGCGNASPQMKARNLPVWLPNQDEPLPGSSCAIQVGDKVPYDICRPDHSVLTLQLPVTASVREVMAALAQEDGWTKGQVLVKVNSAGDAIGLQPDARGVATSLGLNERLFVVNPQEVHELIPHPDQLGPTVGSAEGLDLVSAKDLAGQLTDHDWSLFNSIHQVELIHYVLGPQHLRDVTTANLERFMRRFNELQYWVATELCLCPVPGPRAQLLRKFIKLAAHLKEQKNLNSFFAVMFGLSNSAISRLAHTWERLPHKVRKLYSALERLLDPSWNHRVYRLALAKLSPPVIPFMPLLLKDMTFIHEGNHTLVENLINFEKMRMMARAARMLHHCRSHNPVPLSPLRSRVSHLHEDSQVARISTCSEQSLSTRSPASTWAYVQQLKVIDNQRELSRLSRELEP
# [19] = target: Rap guanine nucleotide exchange factor 4 (Homo sapiens) (UniProt Q8WZA2); assay: Confirmatory qHTS for agonist of cAMP-regulated guanine nucleotide exchange factor 4 (EPAC2) (AID 1645884);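 note: nucleotide exchange releases bodipy-GDP from Rap1 and this lowers its fluorescence; nearly all actives have a fitted effect of over 65% in size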
# Sequence of Rap guanine nucleotide exchange factor 4 (Homo sapiens) (Q8WZA2 whole entry, looked up): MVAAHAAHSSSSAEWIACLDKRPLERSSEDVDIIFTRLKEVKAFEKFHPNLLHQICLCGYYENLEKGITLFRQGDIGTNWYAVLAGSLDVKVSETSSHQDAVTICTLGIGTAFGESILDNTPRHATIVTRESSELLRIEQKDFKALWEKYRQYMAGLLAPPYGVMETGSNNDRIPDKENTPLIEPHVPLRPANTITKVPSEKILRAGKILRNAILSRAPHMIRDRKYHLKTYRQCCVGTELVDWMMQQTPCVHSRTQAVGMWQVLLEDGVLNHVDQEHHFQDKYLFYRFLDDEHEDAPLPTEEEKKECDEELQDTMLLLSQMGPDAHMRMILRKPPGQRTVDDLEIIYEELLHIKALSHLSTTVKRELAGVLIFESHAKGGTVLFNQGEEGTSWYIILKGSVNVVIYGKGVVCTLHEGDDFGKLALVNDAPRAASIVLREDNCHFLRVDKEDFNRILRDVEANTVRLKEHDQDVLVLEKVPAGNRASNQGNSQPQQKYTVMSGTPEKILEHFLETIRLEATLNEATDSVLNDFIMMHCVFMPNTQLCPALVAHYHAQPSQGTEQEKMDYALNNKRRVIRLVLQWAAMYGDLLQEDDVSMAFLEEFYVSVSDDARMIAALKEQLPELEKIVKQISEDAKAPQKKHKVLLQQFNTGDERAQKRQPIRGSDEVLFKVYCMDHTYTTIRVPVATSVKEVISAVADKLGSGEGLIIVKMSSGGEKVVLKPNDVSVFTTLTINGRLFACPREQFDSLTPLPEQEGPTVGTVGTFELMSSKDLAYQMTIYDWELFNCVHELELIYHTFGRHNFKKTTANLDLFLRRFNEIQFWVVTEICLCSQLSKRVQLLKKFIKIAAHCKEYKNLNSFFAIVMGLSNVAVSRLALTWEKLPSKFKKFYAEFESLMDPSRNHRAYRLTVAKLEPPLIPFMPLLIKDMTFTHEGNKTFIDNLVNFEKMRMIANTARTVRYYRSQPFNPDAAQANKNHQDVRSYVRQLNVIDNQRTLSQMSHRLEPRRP
smiles,measurement,setting,value
CC(=O)CCCCn1c(=O)c2c(ncn2C)n(C)c1=O,outcome,[1],inactive
same,Potency,[2],inactive
same,Potency,[3],inactive
same,Potency,[4],inactive
same,Potency,[5],inactive
same,Potency,[6],inactive
COc1ccc(-c2coc3cc(O)ccc3c2=O)cc1,outcome,[7],inactive
same,outcome,[8],inactive
O=c1cc(-c2ccc(O)cc2)oc2cc(O)cc(O)c12,outcome,[9],inactive
same,outcome,[10],inactive
same,outcome,[7],inactive
same,outcome,[8],inactive
same,Potency,[2],inactive
same,Potency,[3],inactive
O=C1NCC2(CCN(CCc3ccccc3)CC2)O1,Potency,[2],inactive
same,Potency,[11],inactive
same,Potency,[3],inactive
O=C(O)c1ccc(-c2c[nH]c3ncc(-c4ccccc4)cc23)cc1C1CCCC1,outcome,[1],inactive
same,Potency,[11],inactive
O=C(Nc1ccccc1-c1cn2c(CN3CCNCC3)csc2n1)c1cnc2ccccc2n1,activity,[12],-38.1%
same,Potency,[13],15.3 µM (active)
same,activity,[14],-43.9%
same,activity,[15],-31.7%
same,Potency,[11],inactive
same,Potency,[3],inactive
same,Potency,[5],inactive
same,Potency,[6],inactive
CC(=O)N(C)C1(c2ccccc2)CCN(CCC[C@]2(c3ccc(Cl)c(Cl)c3)CCCN(C(=O)c3ccccc3)C2)CC1,activity,[12],-5.14%
same,"activity change, negative = inhibition",[13],0%
same,activity,[14],-62.2%
same,activity,[15],-6.52%
same,Potency,[3],inactive
same,Potency,[4],inactive
same,Potency,[5],inactive
same,Potency,[6],inactive
CC(C)=CC[C@@H](O)C1=CC(=O)c2c(O)ccc(O)c2C1=O,Potency,[16],16.3 µM (active)
same,Potency,[3],16.1 µM (active)
O=c1c(-c2ccc(O)cc2)coc2cc(O[C@@H]3O[C@H](CO)[C@H](O)[C@H](O)[C@H]3O)ccc12,outcome,[9],inactive
same,outcome,[10],inactive
same,Potency,[17],10 µM (active)
same,outcome,[7],inactive
same,outcome,[8],inactive
O=C(Nc1c(Cl)cncc1Cl)c1ccc(OC(F)F)c(OCC2CC2)c1,outcome,[1],inactive
same,Potency,[3],inactive
NC(=O)[C@@H](CCC(F)(F)F)N(Cc1ccc(-c2ncon2)cc1F)S(=O)(=O)c1ccc(Cl)cc1,outcome,[1],inactive
same,Potency,[16],inactive
same,Potency,[11],inactive
same,Potency,[3],inactive
Cc1cccc(Nc2nc(-c3ccncc3)cs2)c1,activity,[12],-88.1%
same,Potency,[13],13.6 µM (active)
same,activity,[14],-73.8%
same,activity,[15],-88.3%
same,Potency,[11],inactive
same,Potency,[3],inactive
same,Potency,[6],inactive
CCCCCN(C)CCC(O)(P(=O)(O)O)P(=O)(O)O,"activity change, negative = cytotoxicity",[1],-3.04% [at 3.71 µM] (inactive)
CN1CCN(CCOc2cc(OC3CCOCC3)c3c(Nc4c(Cl)ccc5c4OCO5)ncnc3c2)CC1,activity,[12],-14.1%
same,"activity change, negative = inhibition",[13],-0.0396%
same,activity,[14],-34.6%
same,activity,[15],-10.6%
same,outcome,[1],inactive
same,Potency,[11],inactive
same,Potency,[3],inactive
same,Potency,[4],inactive
same,Potency,[5],inactive
same,Potency,[6],inactive
CCN(CC)C(=O)c1ccc(O)c(OC)c1,Potency,[2],inactive
same,Potency,[11],inactive
same,Potency,[3],inactive
COc1cccc2c1CCCC2CCCN1CCN(C2CCCCC2)CC1 (stereo unspecified),Potency,[16],inactive
same,Potency,[11],inactive
same,Potency,[3],inactive
CCc1ccc(C=C2SC(=S)NC2=O)cc1,activity,[12],-2.96%
same,"activity change, negative = inhibition",[13],-3.11%
same,activity,[14],-15.7%
same,activity,[15],-1.21%
COc1cc2ncnc(Nc3ccc(F)c(Cl)c3)c2cc1OCCCN1CCOCC1,activity,[12],-74.8%
same,Potency,[13],24.1 µM (active)
same,activity,[14],-60.5%
same,activity,[15],-74.4%
same,Potency,[11],inactive
same,Potency,[3],inactive
same,Potency,[4],inactive
same,Potency,[5],inactive
same,Potency,[6],inactive
COc1cc(O)c2c(c1)C(=O)c1cc(C)cc(O)c1C2=O,outcome,[9],inactive
same,outcome,[10],inactive
same,Potency,[17],inactive
same,outcome,[7],inactive
same,outcome,[8],inactive
O=C1NC(=O)C(c2ccccc2)(c2ccccc2)N1,outcome,[1],inactive
same,Potency,[2],inactive
same,Potency,[11],inactive
same,Potency,[3],inactive
C=CCc1ccc(O)c(-c2ccc(O)c(CC=C)c2)c1,outcome,[1],inactive
C[C@H](NC(=O)C(=O)Nc1ccccc1C(C)(C)C)C(=O)N[C@@H](CC(=O)O)C(=O)COc1c(F)c(F)cc(F)c1F,"activity change, negative = cytotoxicity",[1],-18.7% [at 8.35 µM] (inactive)
same,Potency,[3],inactive
CC#CCn1c(N2CCC[C@@H](N)C2)nc2c1c(=O)n(Cc1nc(C)c3ccccc3n1)c(=O)n2C,outcome,[1],inactive
same,Potency,[11],inactive
same,Potency,[3],inactive
NC(=O)c1cnc(-c2ccc(C3(N)CCC3)cc2)c(-c2ccccc2)c1,activity,[12],-7.58%
same,"activity change, negative = inhibition",[13],0.723%
same,activity,[14],-51.4%
same,activity,[15],-17.2%
same,Potency,[11],inactive
same,Potency,[3],inactive
same,Potency,[4],inactive
same,Potency,[5],inactive
same,Potency,[6],inactive
COc1ccc(Cc2nccc3cc(OC)c(OC)cc23)cc1OC,activity,[12],-10.8%
same,"activity change, negative = inhibition",[13],-7.19%
same,activity,[14],-16.1%
same,activity,[15],-24.2%
same,Potency,[2],inactive
CCS(=O)(=O)N1CC(CC#N)(n2cc(-c3ncnc4[nH]ccc34)cn2)C1,outcome,[1],inactive
same,Potency,[3],16.1 µM (active)
same,Potency,[4],inactive
same,Potency,[5],inactive
same,Potency,[6],inactive
CC[C@]1(O)C[C@@H]2CN(CCc3c([nH]c4ccccc34)[C@@](C(=O)OC)(c3cc4c(cc3OC)N(C)[C@H]3[C@@](O)(C(=O)OC)[C@H](OC(C)=O)[C@]5(CC)C=CCN6CC[C@]43[C@@H]65)C2)C1,activity,[12],7.74%
same,"activity change, negative = inhibition",[13],10.8%
same,activity,[14],-2.58%
same,activity,[15],4.57%
same,Potency,[11],inactive
same,Potency,[3],inactive
same,Potency,[4],inactive
same,Potency,[6],inactive
c1ccc2c(Cc3c[nH]c4ccccc34)c[nH]c2c1,outcome,[18],inactive
same,outcome,[19],inactive
same,Potency,[11],inactive
same,Potency,[3],inactive
